Assay results published in PubChem BioAssay (NCI).
About 83,000 compounds went through this panel and 20% of them were active in at least one assay; those are over-represented in the sample as a whole.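 Step 1: grow cells in 96-well plates. Step 2: add test compound at a single concentration. Step 3: incubate 48 h. Step 4: record percent growth.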 Calls of active or inactive are those of the source. The calls were made as follows: active = growth percent below 10; inactive = the rest.

Experiments:
Assay in all cases: NCI-60 one-dose screen, 48 h (100 = growth as untreated, 0 = no growth, -100 = all killed)
[1] = test system: HCT-15 colon
[2] = test system: HT29 colon
[3] = test system: SNB-75 CNS
[4] = test system: SNB-19 CNS
[5] = test system: U251 CNS
[6] = test system: PC-3 prostate
[7] = test system: SK-MEL-5 melanoma
[8] = test system: UACC-62 melanoma
[9] = test system: LOX IMVI melanoma
[10] = test system: SK-MEL-28 melanoma

Measured: growth

CC/C(=C(/c1ccc(O)cc1)c1ccc(OCCN(C)C(=O)COCCOCCNC(=O)Cc2ccc3c(c2)CN([C@@H]2CCC(=O)NC2=O)C3=O)cc1)c1ccccc1
inactive: [1]; 1 µM 107% | [1]; 10 µM 105% | [2]; 1 µM 102% | [2]; 10 µM 83% | [3]; 1 µM 59.6% | [3]; 10 µM 22.7% | [4]; 1 µM 79.5% | [4]; 10 µM 47.5% | [5]; 1 µM 91.9% | [5]; 10 µM 88.7% | [6]; 1 µM 52.8% | [6]; 10 µM 24.4% | [7]; 1 µM 96.3% | [7]; 10 µM 65.8% | [8]; 1 µM 95.6% | [8]; 10 µM 88.2% | [9]; 1 µM 95.1% | [9]; 10 µM 92.1% | [10]; 1 µM 98.3% | [10]; 10 µM 74.3%

Cc1[nH]nc2ccc3nc(-c4cn[nH]c4C(F)(F)F)c4c(c3c12)CCCC4
active: [1]; 10 µM unless noted -4.58% | [2]; 10 µM unless noted 5.08% | [3]; 10 µM unless noted -9.8% | [4]; 10 µM unless noted 3.47% | [5]; 10 µM unless noted 7.24% | [6]; 10 µM unless noted 4.97% | [7]; 10 µM unless noted -51.2% | [8]; 10 µM unless noted -57.3% | [9]; 10 µM unless noted -39.9%

COc1sc(/C=N/NC(=O)c2[nH]c3ccc(Br)cc3c2-c2ccccc2)cc1Br
active: [1]; 10 µM unless noted 7.77% | [2]; 10 µM unless noted -26.9% | [5]; 10 µM unless noted -11.2% | [7]; 10 µM unless noted -53.5% | [9]; 10 µM unless noted -23.4%
inactive: [3]; 10 µM unless noted 57.1% | [4]; 10 µM unless noted 14.7% | [6]; 10 µM unless noted 19.4% | [8]; 10 µM unless noted 17% | [10]; 10 µM unless noted 18.2%

COc1ccc(C2=Nc3c(N)nc(N)nc3NC(c3ccc(Oc4nc(Nc5ccc(F)cc5)nc(N(C)C)n4)c(OC)c3)C2)cc1 (centres undefined)
inactive: [1]; 10 µM unless noted 48.7% | [2]; 10 µM unless noted 46.4% | [3]; 10 µM unless noted 51% | [4]; 10 µM unless noted 76.5% | [5]; 10 µM unless noted 65.3% | [6]; 10 µM unless noted 49.1% | [7]; 10 µM unless noted 51.5% | [8]; 10 µM unless noted 98.3% | [9]; 10 µM unless noted 63.1% | [10]; 10 µM unless noted 93.2%

CN(C)c1nc(NCCNS(=O)(=O)c2ccc(C3=Nc4c(N)nc(N)nc4NC(c4ccc(Cl)cc4)C3)cc2)nc(N2CCOCC2)n1 (centres undefined)
inactive: [1]; 10 µM unless noted 61% | [2]; 10 µM unless noted 30% | [3]; 10 µM unless noted 57.9% | [4]; 10 µM unless noted 46.6% | [5]; 10 µM unless noted 49.5% | [6]; 10 µM unless noted 26.4% | [7]; 10 µM unless noted 20.1% | [8]; 10 µM unless noted 66.6% | [10]; 10 µM unless noted 66.4%
active: [9]; 10 µM unless noted -2.54%

Cc1ccc(S(=O)(=O)N(CCn2ccnc2[N+](=O)[O-])CCn2ccnc2[N+](=O)[O-])cc1
inactive: [1]; 10 µM unless noted 103% | [2]; 10 µM unless noted 112% | [3]; 10 µM unless noted 96% | [4]; 10 µM unless noted 101% | [5]; 10 µM unless noted 102% | [6]; 10 µM unless noted 94.9% | [7]; 10 µM unless noted 99.3% | [8]; 10 µM unless noted 94% | [9]; 10 µM unless noted 102% | [10]; 10 µM unless noted 106%

CCCCN1C(=O)/C(=C\C(=O)c2cc3ccccc3oc2=O)c2ccccc21
active: [1]; 10 µM unless noted 2.32%
inactive: [2]; 10 µM unless noted 71.2% | [3]; 10 µM unless noted 61.6% | [4]; 10 µM unless noted 91.3% | [5]; 10 µM unless noted 88.2% | [6]; 10 µM unless noted 83.3% | [7]; 10 µM unless noted 84.5% | [8]; 10 µM unless noted 65.8% | [9]; 10 µM unless noted 57% | [10]; 10 µM unless noted 52.2%

COC(=O)c1ccc(-c2c(-c3ccccc3)c(F)c3oc(C(=O)OC)c(N)c3c2-c2ccccc2)cc1
inactive: [1]; 10 µM unless noted 77% | [2]; 10 µM unless noted 102% | [3]; 10 µM unless noted 95.7% | [4]; 10 µM unless noted 80.2% | [5]; 10 µM unless noted 82.2% | [6]; 10 µM unless noted 92.1% | [7]; 10 µM unless noted 99.4% | [8]; 10 µM unless noted 82.8% | [9]; 10 µM unless noted 81.6% | [10]; 10 µM unless noted 98.9%

COc1ccc2c(c1)C(=O)N(C)C2C1c2c(cc3c(c2OC)OCO3)CCN1C (centres undefined)
inactive: [1]; 10 µM unless noted 22.5% | [2]; 10 µM unless noted 33.2% | [3]; 10 µM unless noted 37.3% | [4]; 10 µM unless noted 49.1% | [5]; 10 µM unless noted 42.7% | [6]; 10 µM unless noted 46.9% | [7]; 10 µM unless noted 24.9% | [8]; 10 µM unless noted 26.8% | [9]; 10 µM unless noted 46.7% | [10]; 10 µM unless noted 55.9%

O=S(=O)(c1nc(-c2ccc(Br)cc2)oc1-c1ccc(Cl)cc1)N1CCCC(O)C1 (centres undefined)
inactive: [1]; 10 µM unless noted 42.6% | [2]; 10 µM unless noted 11.2% | [3]; 10 µM unless noted 94.6% | [4]; 10 µM unless noted 62% | [5]; 10 µM unless noted 64.8% | [6]; 10 µM unless noted 28.2% | [7]; 10 µM unless noted 82.6% | [8]; 10 µM unless noted 53.8% | [10]; 10 µM unless noted 79.4%
active: [9]; 10 µM unless noted 4.05%

COc1ccc(NC2=C(I)C(=O)C(C)=C(C)C2=O)cc1
active: [7]; 10 µM unless noted -44.6% | [9]; 10 µM unless noted 2.42%
inactive: [1]; 10 µM unless noted 64.3% | [2]; 10 µM unless noted 101% | [3]; 10 µM unless noted 86.3% | [4]; 10 µM unless noted 81.2% | [5]; 10 µM unless noted 25.9% | [6]; 10 µM unless noted 10.2% | [8]; 10 µM unless noted 33.3% | [10]; 10 µM unless noted 52.6%

Nc1nn2c(-c3cc4cc(Br)ccc4oc3=O)ccnc2c1N=Nc1ccccc1
active: [3]; 10 µM unless noted -59.8% | [4]; 10 µM unless noted -54.5% | [5]; 10 µM unless noted -11.2% | [7]; 10 µM unless noted -20.8%
inactive: [1]; 10 µM unless noted 53.4% | [2]; 10 µM unless noted 22.4% | [6]; 10 µM unless noted 14.4% | [8]; 10 µM unless noted 31.6% | [9]; 10 µM unless noted 18% | [10]; 10 µM unless noted 52.5%
